Test results: PubChem BioAssay (EPA / NIEHS)
Inconclusive results are not listed. Active and inactive are the calls of the source. How the source made its calls, unless noted: active means hit-call score of the fitted dose curve at least 0.9, where 1 is the maximum; inconclusive means response in the unintended direction; inactive means score below 0.9.

Experiments:
[1] = TOX21_p53_BLA_p2_viability: Viability Assessment in the Tox21 HCT-116 p53 Agonism Beta-lactamase Assay, Phase 2 (AID 2283591);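 further: compound exposure lasted 16 h at 37 °C; actives lower the ATP signal meaning cytotoxicity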
Outline: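 HCT-116 p53-bla cells (4000/well) rested 5 h at 37C, then received compounds in DMSO (217-fold dilution) for 16 h at 37C, 5% CO2. After the CCF4 read, CellTiter-Glo was added; ATP luminescence was read after 30 min at room temperature.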

[2] = target: Cellular tumor antigen p53 (Homo sapiens) (UniProt P04637); assay: TOX21_p53_BLA_p2_ratio: Tox21 HCT-116 p53 Agonism Beta-lactamase Assay, Ratio, Phase 2 (AID 2283592)
Outline: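 HCT116 cells carrying a p53-responsive beta-lactamase reporter were plated, incubated 5 h at 37C, then dosed with compounds in DMSO (217-fold dilution) for 16 h. CCF4-AM substrate was added for 2 h at room temperature; the 460/530 nm emission ratio gave gain-of-signal activity relative to DMSO.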

[3] = TOX21_p53_BLA_p3_viability: Viability Assessment in the Tox21 HCT-116 p53 Agonism Beta-lactamase Assay, Phase 3 (AID 2283593);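 further: cells exposed to compound for 16 h before reading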
Outline: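 HCT-116 cells (4000/well) rested 5 h at 37C, then got DMSO compounds by pin tool (217-fold dilution) for 16 h at 37C, 5% CO2. After the bla read, CellTiter-Glo was added and luminescence read at 30 min, room temperature.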

[4] = TOX21_p53_BLA_p4_viability: Viability Assessment in the Tox21 HCT-116 p53 Agonism Beta-lactamase Assay, Phase 4 (AID 2283597);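 further: hits lower the luminescence signal meaning cytotoxicity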
Outline: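 HCT116 p53-bla cells (4000/well) rested 5 h at 37C, then received compounds in DMSO (217-fold dilution) for 16 h at 37C, 5% CO2. CellTiter-Glo was added after the CCF4-AM read, and luminescence was read after 30 min at room temperature.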

[5] = target: Cellular tumor antigen p53 (Homo sapiens) (UniProt P04637); assay: TOX21_p53_BLA_p5_ratio: Tox21 HCT-116 p53 Agonism Beta-lactamase Assay, Ratio, Phase 5 (AID 2283599)
Outline: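 HCT-116 cells carrying a p53-inducible beta-lactamase reporter were seeded at 4000 cells/well and dosed after 5 h with compound in DMSO (217-fold dilution). After 16 h at 37C, CCF4-AM substrate was added for 2 h, and the 460/530 nm emission ratio was scored as gain-of-signal versus DMSO.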

[6] = TOX21_p53_BLA_p5_viability: Viability Assessment in the Tox21 HCT-116 p53 Agonism Beta-lactamase Assay, Phase 5 (AID 2283600)
Outline: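 Cells were plated at 4000/well, rested 5 h at 37C, then given compounds in DMSO (217-fold dilution) for 16 h at 37C, 5% CO2. Following the CCF4-AM beta-lactamase read, CellTiter-Glo was added and luminescence was read after 30 min at room temperature.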

[7] = target: Cellular tumor antigen p53 (Homo sapiens) (UniProt P04637); assay: TOX21_p53_BLA_p4_ratio: Tox21 HCT-116 p53 Agonism Beta-lactamase Assay, Ratio, Phase 4 (AID 2283601)
Outline: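 HCT116 cells carrying an inducible beta-lactamase reporter were plated at 4000 cells/well, rested 5 h, then exposed to compounds in DMSO (217-fold dilution) for 16 h at 37C. CCF4-AM substrate was loaded 2 h at room temperature; 460/530 nm emission ratio scored gain-of-signal versus DMSO.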

PGR (gene 5241) [8] = target: PGR (gene 5241) (UniProt P06401); assay: TOX21_PR_BLA_Followup_Agonist_ratio: Tox21 HEK293 Progesterone Receptor (PR) Agonism Beta-lactamase Follow-Up Assay, Ratio (AID 2283933)
Outline: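 PR-UAS-bla HEK293T cells in medium with 2% charcoal-stripped FBS were dosed after 6 h plating and incubated 16 h at 37C. LiveBLAzer FRET substrate was added for 2 h at room temperature. Cleaved/uncleaved substrate ratio fitted against DMSO; CellTiter-Glo viability run in the same wells.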

PGR (gene 5241) [9] = target: PGR (gene 5241) (UniProt P06401); assay: TOX21_PR_BLA_Followup_Antagonist_ratio: Tox21 HEK293 Progesterone Receptor (PR) Antagonism Beta-lactamase Follow-Up Assay, Ratio (AID 2283934)
Outline: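 PR-UAS-bla HEK293T cells, 3,000/well in 2% charcoal-stripped FBS, given compound plus 1nM R5020 agonist for 16 hr at 37C. Beta-lactamase FRET substrate 2 hours, ratio cleaved/uncleaved fluorescence; viability by CellTiter-Glo in same wells.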

[10] = TOX21_PR_BLA_Followup_Agonist_viability: Viability Assessment in the Tox21 HEK293 Progesterone Receptor (PR) Agonism Beta-lactamase Follow-Up Assay (AID 2283935);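 further: signal loss means lower viability so actives are cytotoxic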
Outline: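 PR-UAS-bla HEK293T cells in 2% charcoal-stripped FBS medium, plated 6 hr before compound addition, exposed 16 hr at 37C. Viability read by CellTiter-Glo ATP luminescence after 30 min at room temperature, in the same wells as the beta-lactamase readout.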

[11] = TOX21_PR_BLA_Followup_Antagonist_viability: Viability Assessment in the Tox21 HEK293 Progesterone Receptor (PR) Antagonism Beta-lactamase Follow-Up Assay (AID 2283936);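 further: hits lower the luminescence signal meaning cytotoxicity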
Outline: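 PR-UAS-bla HEK293T cells (3,000/well, 2% charcoal-stripped FBS) given compound plus R5020 agonist, 16 h at 37C. CellTiter-Glo added after bla read, 30 min at room temperature; luminescence loss indicates cytotoxicity.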

PGR (gene 5241) [12] = target: PGR (gene 5241) (UniProt P06401); assay: TOX21_PR_LUC_Followup_Agonist: Tox21 HEK293 Progesterone Receptor (PR) Agonism Luciferase Follow-Up Assay (AID 2283937; active means hit-call score of the fitted dose curve at least 0.9, where 1 is the maximum; inactive means score below 0.9)
Outline: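 HEK293-PR-A-luc cells, conditioned 5 days in 10% charcoal-stripped FBS medium, seeded 3,000/well for 5 h, then compound-treated 16 h at 37C. ONE-Glo luminescence read after 30 min at room temperature; gain of signal versus DMSO.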

PGR (gene 5241) [13] = target: PGR (gene 5241) (UniProt P06401); assay: TOX21_PR_LUC_Followup_Antagonist: Tox21 HEK293 Progesterone Receptor (PR) Antagonism Luciferase Follow-Up Assay (AID 2283938);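 further: curve fitted upward as signal gain over DMSO baseline despite antagonist label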
Outline: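 HEK293-PR-A-luc cells were precultured 5 days in medium with 10% charcoal-stripped FBS, seeded 3,000/well, then exposed to compounds in DMSO for 16 h at 37C. Luciferase was read by ONE-Glo luminescence after 30 min at room temperature.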

[14] = TOX21_PR_LUC_Followup_Agonist_viability: Viability Assessment in the Tox21 HEK293 Progesterone Receptor (PR) Agonism Luciferase Follow-Up Assay (AID 2283941);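 further: loss of signal means cytotoxicity so actives lower viability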
Outline: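 HEK293-PR-A-luc cells, kept in 10% charcoal-stripped FBS medium, were treated with compounds for 16 h at 37C. Viability read as cellular ATP by luciferase-coupled luminescence; loss of signal indicates cytotoxicity.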

Cellular tumor antigen p53 (Homo sapiens), sequence (P04637 whole entry, looked up): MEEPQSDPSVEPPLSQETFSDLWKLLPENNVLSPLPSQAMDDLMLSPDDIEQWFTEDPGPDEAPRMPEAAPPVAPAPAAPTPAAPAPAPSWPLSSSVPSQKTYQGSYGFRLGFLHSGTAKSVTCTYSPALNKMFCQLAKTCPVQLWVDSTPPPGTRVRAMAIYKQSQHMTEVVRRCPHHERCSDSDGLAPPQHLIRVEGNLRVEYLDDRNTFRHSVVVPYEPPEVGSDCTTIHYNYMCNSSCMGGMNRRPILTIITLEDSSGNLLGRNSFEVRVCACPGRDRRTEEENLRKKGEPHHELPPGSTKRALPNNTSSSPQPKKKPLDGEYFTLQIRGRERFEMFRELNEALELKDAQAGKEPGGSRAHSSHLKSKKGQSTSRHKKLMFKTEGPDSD
PGR (gene 5241), sequence (P06401 whole entry, looked up): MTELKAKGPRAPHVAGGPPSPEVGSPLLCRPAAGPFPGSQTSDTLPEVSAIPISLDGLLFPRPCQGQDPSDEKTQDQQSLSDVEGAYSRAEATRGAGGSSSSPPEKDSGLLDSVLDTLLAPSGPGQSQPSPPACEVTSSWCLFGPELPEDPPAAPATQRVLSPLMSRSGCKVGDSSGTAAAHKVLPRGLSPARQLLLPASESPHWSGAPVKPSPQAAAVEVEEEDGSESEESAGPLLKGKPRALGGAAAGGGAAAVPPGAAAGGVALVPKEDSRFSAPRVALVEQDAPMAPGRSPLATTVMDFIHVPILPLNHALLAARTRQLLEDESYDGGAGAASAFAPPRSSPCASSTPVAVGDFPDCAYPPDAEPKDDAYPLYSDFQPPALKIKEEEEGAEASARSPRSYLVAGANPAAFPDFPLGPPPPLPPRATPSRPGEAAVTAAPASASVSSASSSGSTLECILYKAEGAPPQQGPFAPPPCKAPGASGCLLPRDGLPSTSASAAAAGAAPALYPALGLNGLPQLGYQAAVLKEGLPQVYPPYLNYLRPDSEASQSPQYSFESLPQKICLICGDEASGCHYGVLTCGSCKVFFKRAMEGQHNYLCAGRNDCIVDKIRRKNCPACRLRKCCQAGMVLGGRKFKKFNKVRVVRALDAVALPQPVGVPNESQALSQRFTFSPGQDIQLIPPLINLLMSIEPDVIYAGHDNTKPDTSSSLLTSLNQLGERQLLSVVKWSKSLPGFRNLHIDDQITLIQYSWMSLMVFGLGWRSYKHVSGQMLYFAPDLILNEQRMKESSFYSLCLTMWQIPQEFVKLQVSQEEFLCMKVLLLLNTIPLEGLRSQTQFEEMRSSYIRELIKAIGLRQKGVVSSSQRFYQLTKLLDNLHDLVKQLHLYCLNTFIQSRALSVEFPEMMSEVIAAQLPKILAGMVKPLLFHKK

## C[C@]12Cc3nonc3C[C@@H]1CC[C@@H]1[C@@H]2CC[C@@]2(C)[C@H]1CC[C@]2(C)O
[1]
  outcome: inactive
[2]
  outcome: inactive
[3]
  AC50: 25.7 µM (active)
[4]
  AC50: 23 µM (active)
[5]
  outcome: inactive
[6]
  outcome: inactive
[7]
  outcome: inactive
PGR (gene 5241) [8]
  AC50: 6.11 µM (active)
PGR (gene 5241) [9]
  outcome: inactive
[10]
  AC50: 35.1 µM (active)
[11]
  outcome: inactive
PGR (gene 5241) [12]
  AC50: 0.862 µM (active)
PGR (gene 5241) [13]
  outcome: inactive
[14]
  outcome: inactive
